KB-V1 cytotox = qHTS assay for MDR1-selective chemotherapeutics: Primary screen using the drug-selected MDR subline cells KB-V1. KB-V1 MDR cells viability, CellTiter-Glo, 72 h. Potency, µM (titrated, usually from 46.1 µM), most hits filed as cytotoxic. 400,000 compounds, 3.4% hits. AID 1347076, 2019; note: % is set by controls: 0 for no effect and ±100 for the full control effect; nearly all actives have a fitted effect of over 60% in size
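Compound-treated KB-V1 multidrug-resistant cells, 72 h, 37 degrees C; viability by CellTiter-Glo. Fitted qHTS curves give the values.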
SW480 rereplic = A quantitative high throughput screen for small molecules that induce DNA re-replication in SW480 colon adenocarcinoma cells; SW480 DNA re-replication, Hoechst DNA content imaging, 48 h; Potency, µM (doses to about 46.1 µM), for the others: at the top dose re-replication activation, actives largely listed as activators; 340,000 compounds, 1.8% hits; AID 624297, 2012; note: % of control where 0% means no effect; nearly all actives have a fitted effect of over 55% in size
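Treated cells incubate 48 hr (37 C, 5% CO2), are stained 40 min with Hoechst, and nuclear fluorescence is enumerated; a rise in nuclei with high DNA signal marks re-replication.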
MCF10A rerep = A quantitative high throughput screen for small molecules that induce DNA re-replication in MCF 10a normal breast cells | MCF 10A DNA re-replication, Hoechst nuclear intensity, 48 h | Potency, µM (top dose mostly 46.1 µM), inactives show at the highest dose activity, positive = re-replication, usual class: activators | 350,000 compounds, 2.9% hits; note: % of control where 0% means no effect; nearly all actives have a fitted effect of over 50% in size
KB-3-1 cytotox = qHTS assay for MDR1-selective chemotherapeutics: Primary screen using the parental adenocarcinoma cell KB-3-1. AID 1347075, 2019. KB-3-1 viability, CellTiter-Glo ATP luminescence, 72 h. Potency, µM (series often up to 46.1 µM), most hits filed as cytotoxic. 400,000 compounds, 1.4% hits; note: % is set by controls: 0 for no effect and ±100 for the full control effect; nearly all actives have a fitted effect of over 60% in size
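72 h, 37 °C compound treatment of KB-3-1 parental cells; CellTiter-Glo added, 10 min, luminescence read. Data corrected against DMSO-only plates and normalized before curve fitting.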
ELG1 DNA repair = qHTS screen for small molecules that inhibit ELG1-dependent DNA repair in human embryonic kidney (HEK293T) cells expressing luciferase-tagged ELG1; HEK293T ELG1-luciferase reporter, luminescence, 16 h; DNA damage induced by 5-fluorouridine; 330,000 compounds, 2.3% hits; Potency, µM (titrated, usually from 46.1 µM), for the others: at the highest dose activity change, negative = inhibition, hits mostly inhibitors; note: % is set by controls: 0 for no effect and ±100 for the full control effect; nearly all actives have a fitted effect of over 55% in size
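Cells (2,000 per well) received 5-fluorouridine plus test compound or DMSO and were incubated 16 hr at 37 °C, 5% CO2. Luciferase activity was read by luminescence 30 min after ONE-Glo addition; signal suppression marked inhibition of damage-induced ELG1 function.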
Active calls of the source: *; i = inactive; ? = inconclusive; . = no result shown. Compounds with a hit are over-represented: about 8.2% of the library has one in this group of screens. Calls come from the whole dose curve; as a rule, active = well fitted curve in the direction sought with a large enough effect; inconclusive = small, poorly fitted or top-dose-only effect, or another doubt; inactive = no such curve, though single readings can be large; an effect the other way counts as inactive or inconclusive. Potency is the fitted concentration of half-maximal effect.

SMILES | KB-V1 cytotox | SW480 rereplic | MCF10A rerep | KB-3-1 cytotox | ELG1 DNA repair
Cc1ccc(Cn2c(C)c(C(=O)NCc3ccc4c(c3)OCO4)sc2=O)cc1 | ? | . | . | i | .
O=C1C=CC(=O)N1N(c1ccccc1)c1ccccc1 | i | ? | 5.2µM* | i | ?
COc1cc(/C=N/NC(=O)c2ccc(-c3ccccc3)cc2)cc(OC)c1OC | i | 9.2µM* | 21% | i | 16µM*
O=[N+]([O-])c1ccc2c(c1)C=C/C2=C\c1ccc(C=S)cc1 | ? | . | . | i | .
COc1ccc(-c2ccc(SCC(=O)NCc3ccco3)nn2)cc1OC | 9.2µM* | -7% | 12% | i | 29%
COc1ccc(CCNCC(O)COc2cccc(Br)c2)cc1OC (centres undefined) | i | 2% | 8% | i | 4%
O=C(OCCOc1cccc(Cl)c1)c1cc(S(=O)(=O)N2CCCCC2)ccc1N1CCOCC1 | ? | ? | ? | ? | 5.2µM*
Fc1ccc2cnc(-c3ccccc3F)cc2c1 | i | -14% | 18µM* | i | ?
CCC1CCCCN1S(=O)(=O)c1ccc(NC(=O)C2CC(=O)N(C(C)(C)C)C2)cc1 (centres undefined) | i | -2% | -12% | i | .
O=C(O)Cc1cn(Cc2ccc(F)cc2)c2ccccc12 | i | -3% | 7% | i | -2%
Cc1cccc(NC(=O)C[n+]2ccc(N(C)C)cc2)c1 | i | 3% | ? | 13µM* | -22%
COc1ccc(C(CNC(=O)C(C)Sc2ccccc2)N2CCOCC2)cc1 (centres undefined) | i | ? | ? | i | .
Cc1onc(-c2ccccc2)c1C(=O)Nc1ccccc1N1CCOCC1 | 13µM* | 2% | -1% | i | -3%
N#Cc1sc2nc3c(c(-c4ccco4)c2c1N)CCCC3 | ? | -2% | 26% | i | 0%
Cc1ccc(-c2nc3cc(Cl)ccc3o2)cc1NC(=O)c1cc2ccccc2o1 | i | . | . | ? | .
OC(C[n+]1ccccc1Cl)c1ccccc1 (centres undefined) | i | . | . | ? | .
Cc1cc(NC(=O)OC(C)(C)C)c(-n2nnnc2C(C(=O)c2ccccc2)N2CCOCC2)cc1C (centres undefined) | i | . | . | i | .
CCc1ccc(CNC(=O)Cn2c(-c3cccs3)cc3cc(F)ccc32)cc1 | i | . | . | i | .
CC1CCN(S(=O)(=O)c2ccc3c(c2)c(=O)c(C(=O)NCc2ccco2)cn3C)CC1 | 9.2µM* | 4% | 12% | ? | 18µM*
CC(C)(C)C(=O)N1CCN(S(=O)(=O)c2ccc3c(c2)OCCCO3)CC1 | ? | -9% | 6% | 15µM* | -10%
Cc1cccc(Cn2c(O)c(N=NC(=S)Nc3ccccc3F)c3ccccc32)c1 | ? | -96% | -6% | ? | 3.7µM*
CCOC(=O)c1cc2c(=O)n3ccccc3nc2n(C(C)C)c1=NC(=O)c1cc2ccccc2o1 | i | . | . | i | .
Cc1cc(O)c(C(c2ccc(F)cc2)N2CCN(c3ccccc3)CC2)c(=O)n1Cc1ccco1 (centres undefined) | i | . | . | i | .
Cc1cc2ccccc2n2c(SCC(=O)Nc3ccc(S(=O)(=O)N4CCC(C)CC4)cc3)nnc12 | i | ? | -1% | i | 26µM*
CSc1cccc(NC(=O)CNC(=O)c2ccc3c(c2)OCO3)c1 | i | -5% | -2% | i | 14%
SMILES | KB-V1 cytotox | SW480 rereplic | MCF10A rerep | KB-3-1 cytotox | ELG1 DNA repair
c1ccc2c(c1)Nc1ccncc1S2 | i | -5% | 3% | i | 18µM*
Cc1ccc(S(=O)(=O)Nc2ccc3c(c2)CCC3)cc1 | 21µM* | -96% | 12% | ? | 6%
CC1(c2nnnn2-c2ccc3c(c2)OCCO3)CCC(=O)N1C1CCN(Cc2ccccc2)CC1 (centres undefined) | i | . | . | i | .
O=S(=O)(c1cccs1)N1CCCCC1 | i | . | . | i | .
COCCCNC(=S)N/N=C/c1ccc(N(C)C)cc1 | i | -80% | -33% | i | ?
O=C(N/N=C/c1cccnc1)c1cc(-c2ccc(Cl)cc2)nc2ccccc12 | ? | 9% | ? | i | .
CCCCN(CCCC)S(=O)(=O)c1ccc(NC(=O)c2ccc([N+](=O)[O-])cc2Cl)cc1 | 16µM* | 0% | -2% | ? | ?
CC(C)CN1CCC1(C)C(=O)Nc1cc(-c2ccccc2)nn1C (centres undefined) | i | . | . | i | .
CCc1nnc(NC(=O)CSc2nc(-c3ccccc3)cc(-c3ccc(F)cc3)c2C#N)s1 | ? | 10µM* | 4.1µM* | ? | -9%
Cc1ccc(-c2cc(C(=O)Nc3c(C(=O)c4ccc(C)c(F)c4)oc4ccccc34)no2)cc1 | ? | . | . | i | .
CCNc1sc(C(=O)c2cccs2)c(N)c1-c1nc2ccccc2s1 | i | 0.82µM* | ? | i | ?
COc1ccc(NC(=O)Nc2ccc(OCc3ccccc3)cc2)cn1 | i | -1% | 26% | i | -1%
Cn1c(=O)c2c(nc(NCCOc3ccc(C(C)(C)C)cc3)n2C)n(C)c1=O | i | -691% | 16µM* | i | -18%
C=CCNC(=S)N/N=C(\C)c1ccccn1 | ? | ? | ? | ? | 0.18µM*
Cc1ccc(S(=O)(=O)Nc2cccc(-c3cn4ccsc4n3)c2)cc1 | 23µM* | ? | 13µM* | ? | ?
Cc1ccnc2ccc(N)cc12 | i | . | . | i | .
COC(=O)c1cc(NC(=O)Cn2nc(-c3ccccc3)c3c(c2=O)CCCC3)cc(C(=O)OC)c1 | i | . | . | i | .
Cc1ccc2cc(COC(=O)C3CCCO3)c(=O)[nH]c2c1 (centres undefined) | 12µM* | -5% | -2% | ? | -4%
CCOc1ccc(CN(C)C(=O)CN2C(=O)NC(c3ccccc3)(c3ccccc3)C2=O)cc1 | i | 0% | 15% | i | -1%
O=C(O)CCc1ccc(-c2ccc(Br)cc2)o1 | i | 5.8µM* | ? | i | ?
Cc1sc2ccccc2[n+]1Cc1ccccc1 | i | . | . | i | .

Source: PubChem BioAssay (National Center for Advancing Translational Sciences (NCATS))
